# Test results: article PMC11006913
# Experiments:
# Assay in all cases: PBM; 200 nM protein, PBS
# Conditions in all cases: dsDNA, one strand shown
# [1] = target: HOXB9 (Homo sapiens, UniProt P17482 171-250, T197M)
# [2] = target: HOXB9 (Homo sapiens, UniProt P17482 171-250)
# [3] = target: HOXD13 (Homo sapiens, UniProt P35453 263-343, T313R)
# [4] = target: HOXB9 (Homo sapiens, UniProt P17482 171-250, R186Q)
# [5] = target: VAX1 (Homo sapiens, UniProt Q5SQQ9 86-172)
# [6] = target: VAX1 (Homo sapiens, UniProt Q5SQQ9 86-172, T142I)
# [7] = target: VAX1 (Homo sapiens, UniProt Q5SQQ9 86-172, K157R)
# [8] = target: HOXA2 (Homo sapiens, UniProt O43364 129-215, R185T)
# [9] = target: HOXA2 (Homo sapiens, UniProt O43364 129-215, R185K)
# [10] = target: HOXA2 (Homo sapiens, UniProt O43364 129-215, Y150S)
# [11] = target: HOXA2 (Homo sapiens, UniProt O43364 129-215)
# [12] = target: T1, NKX2-6 (Homo sapiens, UniProt A6NCS4 118-204, R150C)
# T1 sequence: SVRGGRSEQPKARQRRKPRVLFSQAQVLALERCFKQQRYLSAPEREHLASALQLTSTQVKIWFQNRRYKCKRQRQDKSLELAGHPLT
# [13] = target: MSX2 (Homo sapiens, UniProt P35548 130-214, R199I)
# [14] = target: MSX2 (Homo sapiens, UniProt P35548 130-214)
# [15] = target: MSX2 (Homo sapiens, UniProt P35548 130-214, F161Y)
# [16] = target: ALX1 (Homo sapiens, UniProt Q15699 118-204, L144V)
# [17] = target: ALX1 (Homo sapiens, UniProt Q15699 118-204, L144R)
# [18] = target: ALX1 (Homo sapiens, UniProt Q15699 118-204)
# Sequence of ALX1 (Homo sapiens, UniProt Q15699 118-204) (Q15699 118-204): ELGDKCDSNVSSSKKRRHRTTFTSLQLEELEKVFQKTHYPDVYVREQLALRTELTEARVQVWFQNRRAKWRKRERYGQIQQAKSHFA
# Sequence of VAX1 (Homo sapiens, UniProt Q5SQQ9 86-172) (Q5SQQ9 86-172): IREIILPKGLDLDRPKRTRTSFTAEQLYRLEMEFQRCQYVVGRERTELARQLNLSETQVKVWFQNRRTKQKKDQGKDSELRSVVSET
# Sequence of HOXB9 (Homo sapiens, UniProt P17482 171-250, R186Q) (P17482 171-250 R186Q): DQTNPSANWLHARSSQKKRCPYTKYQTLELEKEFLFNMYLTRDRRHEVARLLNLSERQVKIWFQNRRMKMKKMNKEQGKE
# Sequence of VAX1 (Homo sapiens, UniProt Q5SQQ9 86-172, T142I) (Q5SQQ9 86-172 T142I): as the sequence (Q5SQQ9 86-172) above, with T57I counted along it
# Sequence of HOXB9 (Homo sapiens, UniProt P17482 171-250) (P17482 171-250): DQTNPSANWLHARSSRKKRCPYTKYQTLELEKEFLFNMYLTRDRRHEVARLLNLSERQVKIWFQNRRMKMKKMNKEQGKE
# Sequence of VAX1 (Homo sapiens, UniProt Q5SQQ9 86-172, K157R) (Q5SQQ9 86-172 K157R): as the sequence (Q5SQQ9 86-172) above, with K72R counted along it
# Sequence of HOXB9 (Homo sapiens, UniProt P17482 171-250, T197M) (P17482 171-250 T197M): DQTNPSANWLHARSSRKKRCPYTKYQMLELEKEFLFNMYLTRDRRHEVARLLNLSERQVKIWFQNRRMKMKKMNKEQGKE
# Sequence of HOXA2 (Homo sapiens, UniProt O43364 129-215, R185K) (O43364 129-215 R185K): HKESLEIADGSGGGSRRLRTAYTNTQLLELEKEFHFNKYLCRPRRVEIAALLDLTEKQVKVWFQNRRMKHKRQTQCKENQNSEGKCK
# Sequence of MSX2 (Homo sapiens, UniProt P35548 130-214) (P35548 130-214): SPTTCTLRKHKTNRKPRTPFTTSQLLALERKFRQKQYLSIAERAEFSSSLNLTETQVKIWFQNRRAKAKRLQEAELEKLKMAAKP
# Sequence of HOXA2 (Homo sapiens, UniProt O43364 129-215, Y150S) (O43364 129-215 Y150S): as the sequence (O43364 129-215 R185K) above, with Y22S, K57R counted along it
# Sequence of MSX2 (Homo sapiens, UniProt P35548 130-214, F161Y) (P35548 130-214 F161Y): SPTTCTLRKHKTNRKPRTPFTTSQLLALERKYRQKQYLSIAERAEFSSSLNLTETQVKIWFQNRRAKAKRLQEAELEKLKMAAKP
# Sequence of HOXA2 (Homo sapiens, UniProt O43364 129-215) (O43364 129-215): as the sequence (O43364 129-215 R185K) above, with K57R counted along it
# Sequence of HOXA2 (Homo sapiens, UniProt O43364 129-215, R185T) (O43364 129-215 R185T): as the sequence (O43364 129-215 R185K) above, with K57T counted along it
# Sequence of MSX2 (Homo sapiens, UniProt P35548 130-214, R199I) (P35548 130-214 R199I): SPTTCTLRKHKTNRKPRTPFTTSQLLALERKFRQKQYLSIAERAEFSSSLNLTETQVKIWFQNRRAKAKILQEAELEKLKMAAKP
# Sequence of ALX1 (Homo sapiens, UniProt Q15699 118-204, L144V) (Q15699 118-204 L144V): as the sequence (Q15699 118-204) above, with L27V counted along it
# Sequence of HOXD13 (P35453 263-343 T313R): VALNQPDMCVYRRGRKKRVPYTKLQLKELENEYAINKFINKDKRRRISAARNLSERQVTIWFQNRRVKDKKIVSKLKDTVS
# Sequence of ALX1 (Homo sapiens, UniProt Q15699 118-204, L144R) (Q15699 118-204 L144R): as the sequence (Q15699 118-204) above, with L27R counted along it
sequence,measurement,setting,value
TATAAATA,binding signal,[1],"9.81 upbm affinity estimate (log intensity, higher = more binding, comparable within an allelic series)"
same,binding signal,[2],"11.2 upbm affinity estimate (log intensity, higher = more binding, comparable within an allelic series)"
same,binding signal,[3],"10.8 upbm affinity estimate (log intensity, higher = more binding, comparable within an allelic series)"
same,binding signal,[4],"10.8 upbm affinity estimate (log intensity, higher = more binding, comparable within an allelic series)"
CTTGGGCC,binding signal,[1],"8.42 upbm affinity estimate (log intensity, higher = more binding, comparable within an allelic series)"
same,binding signal,[2],"8.37 upbm affinity estimate (log intensity, higher = more binding, comparable within an allelic series)"
same,binding signal,[5],"6.94 upbm affinity estimate (log intensity, higher = more binding, comparable within an allelic series)"
same,binding signal,[4],"8.33 upbm affinity estimate (log intensity, higher = more binding, comparable within an allelic series)"
same,binding signal,[6],"7.04 upbm affinity estimate (log intensity, higher = more binding, comparable within an allelic series)"
same,binding signal,[7],"6.93 upbm affinity estimate (log intensity, higher = more binding, comparable within an allelic series)"
CGAAGGAC,binding signal,[1],"8.68 upbm affinity estimate (log intensity, higher = more binding, comparable within an allelic series)"
same,binding signal,[2],"8.57 upbm affinity estimate (log intensity, higher = more binding, comparable within an allelic series)"
same,binding signal,[4],"8.58 upbm affinity estimate (log intensity, higher = more binding, comparable within an allelic series)"
CGCGCCCC,binding signal,[1],"8.45 upbm affinity estimate (log intensity, higher = more binding, comparable within an allelic series)"
same,binding signal,[8],"7.42 upbm affinity estimate (log intensity, higher = more binding, comparable within an allelic series)"
same,binding signal,[2],"8.02 upbm affinity estimate (log intensity, higher = more binding, comparable within an allelic series)"
same,binding signal,[9],"10.1 upbm affinity estimate (log intensity, higher = more binding, comparable within an allelic series)"
same,binding signal,[5],"7.05 upbm affinity estimate (log intensity, higher = more binding, comparable within an allelic series)"
same,binding signal,[4],"8.34 upbm affinity estimate (log intensity, higher = more binding, comparable within an allelic series)"
same,binding signal,[6],"6.95 upbm affinity estimate (log intensity, higher = more binding, comparable within an allelic series)"
same,binding signal,[10],"10.2 upbm affinity estimate (log intensity, higher = more binding, comparable within an allelic series)"
same,binding signal,[11],"7.21 upbm affinity estimate (log intensity, higher = more binding, comparable within an allelic series)"
same,binding signal,[7],"7.04 upbm affinity estimate (log intensity, higher = more binding, comparable within an allelic series)"
CGCTACCG,binding signal,[1],"8.45 upbm affinity estimate (log intensity, higher = more binding, comparable within an allelic series)"
same,binding signal,[2],"8.54 upbm affinity estimate (log intensity, higher = more binding, comparable within an allelic series)"
same,binding signal,[12],"9.4 upbm affinity estimate (log intensity, higher = more binding, comparable within an allelic series)"
same,binding signal,[4],"8.56 upbm affinity estimate (log intensity, higher = more binding, comparable within an allelic series)"
CGCCGGAC,binding signal,[1],"8.48 upbm affinity estimate (log intensity, higher = more binding, comparable within an allelic series)"
same,binding signal,[8],"7.23 upbm affinity estimate (log intensity, higher = more binding, comparable within an allelic series)"
same,binding signal,[2],"8.46 upbm affinity estimate (log intensity, higher = more binding, comparable within an allelic series)"
same,binding signal,[9],"10.4 upbm affinity estimate (log intensity, higher = more binding, comparable within an allelic series)"
same,binding signal,[4],"8.52 upbm affinity estimate (log intensity, higher = more binding, comparable within an allelic series)"
same,binding signal,[10],"10.4 upbm affinity estimate (log intensity, higher = more binding, comparable within an allelic series)"
same,binding signal,[11],"7.32 upbm affinity estimate (log intensity, higher = more binding, comparable within an allelic series)"
GCACCGCC,binding signal,[1],"8.24 upbm affinity estimate (log intensity, higher = more binding, comparable within an allelic series)"
same,binding signal,[2],"8.35 upbm affinity estimate (log intensity, higher = more binding, comparable within an allelic series)"
same,binding signal,[4],"8.25 upbm affinity estimate (log intensity, higher = more binding, comparable within an allelic series)"
CCTGCTCG,binding signal,[1],"8.58 upbm affinity estimate (log intensity, higher = more binding, comparable within an allelic series)"
same,binding signal,[2],"8.34 upbm affinity estimate (log intensity, higher = more binding, comparable within an allelic series)"
same,binding signal,[13],"9.56 upbm affinity estimate (log intensity, higher = more binding, comparable within an allelic series)"
same,binding signal,[14],"9.58 upbm affinity estimate (log intensity, higher = more binding, comparable within an allelic series)"
same,binding signal,[4],"8.42 upbm affinity estimate (log intensity, higher = more binding, comparable within an allelic series)"
same,binding signal,[15],"9.61 upbm affinity estimate (log intensity, higher = more binding, comparable within an allelic series)"
CTCGACCA,binding signal,[1],"8.44 upbm affinity estimate (log intensity, higher = more binding, comparable within an allelic series)"
same,binding signal,[2],"8.28 upbm affinity estimate (log intensity, higher = more binding, comparable within an allelic series)"
same,binding signal,[16],"6.22 upbm affinity estimate (log intensity, higher = more binding, comparable within an allelic series)"
same,binding signal,[17],"6.21 upbm affinity estimate (log intensity, higher = more binding, comparable within an allelic series)"
same,binding signal,[4],"8.38 upbm affinity estimate (log intensity, higher = more binding, comparable within an allelic series)"
same,binding signal,[18],"6.22 upbm affinity estimate (log intensity, higher = more binding, comparable within an allelic series)"
CGCCCAGA,binding signal,[1],"8.62 upbm affinity estimate (log intensity, higher = more binding, comparable within an allelic series)"
same,binding signal,[2],"8.59 upbm affinity estimate (log intensity, higher = more binding, comparable within an allelic series)"
same,binding signal,[5],"7.13 upbm affinity estimate (log intensity, higher = more binding, comparable within an allelic series)"
same,binding signal,[4],"8.62 upbm affinity estimate (log intensity, higher = more binding, comparable within an allelic series)"
same,binding signal,[6],"7.22 upbm affinity estimate (log intensity, higher = more binding, comparable within an allelic series)"
same,binding signal,[7],"7.49 upbm affinity estimate (log intensity, higher = more binding, comparable within an allelic series)"
CTCCCGCC,binding signal,[1],"8.4 upbm affinity estimate (log intensity, higher = more binding, comparable within an allelic series)"
same,binding signal,[2],"8.4 upbm affinity estimate (log intensity, higher = more binding, comparable within an allelic series)"
same,binding signal,[4],"8.4 upbm affinity estimate (log intensity, higher = more binding, comparable within an allelic series)"
GAAGCGGC,binding signal,[1],"8.49 upbm affinity estimate (log intensity, higher = more binding, comparable within an allelic series)"
same,binding signal,[2],"8.36 upbm affinity estimate (log intensity, higher = more binding, comparable within an allelic series)"
same,binding signal,[4],"8.37 upbm affinity estimate (log intensity, higher = more binding, comparable within an allelic series)"
ACCGGGGA,binding signal,[1],"8.44 upbm affinity estimate (log intensity, higher = more binding, comparable within an allelic series)"
same,binding signal,[2],"8.19 upbm affinity estimate (log intensity, higher = more binding, comparable within an allelic series)"
same,binding signal,[13],"9.45 upbm affinity estimate (log intensity, higher = more binding, comparable within an allelic series)"
same,binding signal,[14],"9.39 upbm affinity estimate (log intensity, higher = more binding, comparable within an allelic series)"
same,binding signal,[4],"8.23 upbm affinity estimate (log intensity, higher = more binding, comparable within an allelic series)"
same,binding signal,[15],"9.41 upbm affinity estimate (log intensity, higher = more binding, comparable within an allelic series)"
